Laboratory results taken from the supplement of paper PMC7057948, “A genome-wide approach for identification and characterisation of metabolite-inducible systems” (Nature Communications, 2020).

How the values were obtained:
Details in all cases: inducer concentration 5 mM; 6 h; Cupriavidus necator H16; minimal medium + 0.4% gluconate
[1] = system: AcoR/P_H16_RS19445 acetoin biosensor (pEH052); assay: relative induction of RFP reporter vs primary effector (background-corrected); higher = stronger activation of the biosensor
Description: (§1)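 C. necator H16 strains, each carrying one of 21 transcription factor/inducible promoter–mRFP biosensor plasmids, were grown in minimal medium in 96-well plates (robotic platform). Each was exposed to 46 structurally or metabolically related compounds at 5 mM at 30 °C. OD-normalised RFP fluorescence was read 6 h later and expressed as relative induction (%) = 100 × (FL compound − FL uninduced)/(FL primary inducer − FL uninduced); mean of n=4.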

[2] = system: AraC/P_araBAD L-arabinose biosensor (pEH176); assay: as above
Description: as §1

[3] = system: BenM/P_H16_RS09790 benzoate biosensor (pEH148); assay: as above
Description: as §1

[4] = system: FdsR/P_H16_RS03165 formate biosensor (pEH134); assay: as above
Description: as §1

[5] = system: GabR/P_H16_RS23655 GABA biosensor (pEH256); assay: as above
Description: as §1

[6] = system: HpdR/P_H16_RS18295 3-hydroxypropanoate biosensor (pEH010); assay: as above
Description: as §1

[7] = system: KynR/P_H16_RS14030 L-kynurenine biosensor (pEH136); assay: as above
Description: as §1

[8] = system: NahR/P_H16_RS08125 salicylate biosensor (pEH042); assay: as above
Description: as §1

[9] = system: OapR/P_H16_RS01330 beta-alanine biosensor (pEH147); assay: as above
Description: as §1

[10] = system: PcaQ/P_H16_RS30145 3,4-dihydroxybenzoate biosensor (pEH161); assay: as above
Description: as §1

[11] = system: PhgR/P_H16_RS05530 phenylglyoxylate biosensor (pEH155); assay: as above
Description: as §1

[12] = system: PhhR/P_H16_RS18365 L-phenylalanine biosensor (pEH137); assay: as above
Description: as §1

[13] = system: SauR/P_H16_RS13695 sulfonatoacetate biosensor (pEH157); assay: as above
Description: as §1

[14] = system: TtdR/P_H16_RS10665 tartrate biosensor (pEH083); assay: as above
Description: as §1

[15] = system: XdhR/P_H16_RS05055 xanthine biosensor (pEH154); assay: as above
Description: as §1

[16] = system: heterologous inducible system pEH002 (rhamnose/acrylate/cumate/itaconate set); assay: as above
Description: as §1

[17] = system: heterologous inducible system pEH020 (rhamnose/acrylate/cumate/itaconate set); assay: as above
Description: as §1

[18] = system: heterologous inducible system pEH040 (rhamnose/acrylate/cumate/itaconate set); assay: as above
Description: as §1

[19] = system: heterologous inducible system pEH086 (rhamnose/acrylate/cumate/itaconate set); assay: as above
Description: as §1

[20] = system: AcoR/P_H16_RS19445 acetoin biosensor (pEH052); assay: relative induction of RFP reporter vs primary effector; higher = stronger activation
Description: (§2)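 Orthogonality screen of 21 primary inducers against 21 transcription factor/inducible promoter–mRFP biosensors in C. necator H16 in minimal medium, robotic 96-well format, 5 mM inducer, 30 °C. OD-normalised RFP fluorescence was read 6 h later and expressed as relative induction (%) = 100 × (FL compound − FL uninduced)/(FL primary inducer − FL uninduced); mean of n=4. Cognate pairs (100% by definition) omitted.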

[21] = system: AraC/P_araBAD L-arabinose biosensor (pEH176); assay: as above
Description: as §2

[22] = system: BadR/P_H16_RS27200 cyclohexanecarboxylate biosensor (pEH159); assay: as above
Description: as §2

[23] = system: BenM/P_H16_RS09790 benzoate biosensor (pEH148); assay: as above
Description: as §2

[24] = system: FdsR/P_H16_RS03165 formate biosensor (pEH134); assay: as above
Description: as §2

[25] = system: GabR/P_H16_RS23655 GABA biosensor (pEH256); assay: as above
Description: as §2

[26] = system: HpdA/P_H16_RS24175 L-tyrosine biosensor (pEH158); assay: as above
Description: as §2

[27] = system: NahR/P_H16_RS08125 salicylate biosensor (pEH042); assay: as above
Description: as §2

[28] = system: PcaQ/P_H16_RS30145 3,4-dihydroxybenzoate biosensor (pEH161); assay: as above
Description: as §2

[29] = system: PhgR/P_H16_RS05530 phenylglyoxylate biosensor (pEH155); assay: as above
Description: as §2

[30] = system: SauR/P_H16_RS13695 sulfonatoacetate biosensor (pEH157); assay: as above
Description: as §2

[31] = system: TtdR/P_H16_RS10665 tartrate biosensor (pEH083); assay: as above
Description: as §2

[32] = system: XdhR/P_H16_RS05055 xanthine biosensor (pEH154); assay: as above
Description: as §2

[33] = system: heterologous L-rhamnose-inducible system; assay: as above
Description: as §2

[34] = system: heterologous acrylate-inducible system; assay: as above
Description: as §2

[35] = system: heterologous cumate-inducible system; assay: as above
Description: as §2

[36] = system: heterologous itaconate-inducible system; assay: as above
Description: as §2

[37] = system: OapR/P_H16_RS01330 beta-alanine biosensor (pEH147); assay: as above
Description: as §2
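For relative induction of RFP reporter vs primary effector (background-corrected) in this document: RFP excited at 585 nm with emission read at 620 nm, culture medium blanks subtracted from fluorescence and absorbance prior to normalisation.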

Oc1ccc(O)cc1 [hydroquinone]
relative induction of RFP reporter [1]: 4.27% | relative induction of RFP reporter [2]: 0.188% | relative induction of RFP reporter [3]: 0.0575% | relative induction of RFP reporter [4]: 11.3% | relative induction of RFP reporter [5]: 8.11% | relative induction of RFP reporter [6]: 1.65% | relative induction of RFP reporter [7]: 1.53% | relative induction of RFP reporter [8]: 0.108% | relative induction of RFP reporter [9]: 0.00669% | relative induction of RFP reporter [10]: 0.229% | relative induction of RFP reporter [11]: 1.56% | relative induction of RFP reporter [12]: 2.24% | relative induction of RFP reporter [13]: 0.207% | relative induction of RFP reporter [14]: 1.2% | relative induction of RFP reporter [15]: 0.708% | relative induction of RFP reporter [16]: 0.0465% | relative induction of RFP reporter [17]: -0.0999% | relative induction of RFP reporter [18]: 2.73% | relative induction of RFP reporter [19]: 0.735%

NCCC(=O)O [β-alanine]
relative induction of RFP reporter [20]: -2.32% | relative induction of RFP reporter [21]: -0.0067% | relative induction of RFP reporter [22]: -0.428% | relative induction of RFP reporter [23]: -0.0408% | relative induction of RFP reporter [24]: -3.65% | relative induction of RFP reporter [25]: -1.1% | relative induction of RFP reporter [26]: -0.165% | relative induction of RFP reporter [27]: 0.0063% | relative induction of RFP reporter [28]: -0.208% | relative induction of RFP reporter [29]: -0.344% | relative induction of RFP reporter [30]: -0.0116% | relative induction of RFP reporter [31]: 0.268% | relative induction of RFP reporter [32]: -0.793% | relative induction of RFP reporter [33]: 0.0016% | relative induction of RFP reporter [34]: -2.33% | relative induction of RFP reporter [35]: -1.44% | relative induction of RFP reporter [36]: -0.489%

CC(=O)C(C)O (stereo not given) [acetoin]
relative induction of RFP reporter [21]: 0.00953% | relative induction of RFP reporter [22]: -0.805% | relative induction of RFP reporter [23]: -0.0473% | relative induction of RFP reporter [24]: -6.92% | relative induction of RFP reporter [25]: -1.36% | relative induction of RFP reporter [26]: -0.195% | relative induction of RFP reporter [27]: 0.00159% | relative induction of RFP reporter [37]: -0.507% | relative induction of RFP reporter [28]: -0.169% | relative induction of RFP reporter [29]: -0.461% | relative induction of RFP reporter [30]: -0.0229% | relative induction of RFP reporter [31]: 0.102% | relative induction of RFP reporter [32]: -0.695% | relative induction of RFP reporter [33]: -0.0013% | relative induction of RFP reporter [34]: -1.85% | relative induction of RFP reporter [35]: -1.61% | relative induction of RFP reporter [36]: 0.0808%

O=C(O)c1ccc(O)c(O)c1 [3,4-dihydroxybenzoate]
relative induction of RFP reporter [20]: -0.382% | relative induction of RFP reporter [21]: -0.0224% | relative induction of RFP reporter [22]: -0.555% | relative induction of RFP reporter [23]: -0.0316% | relative induction of RFP reporter [24]: 8.18% | relative induction of RFP reporter [25]: -1.96% | relative induction of RFP reporter [26]: -0.149% | relative induction of RFP reporter [27]: 0.0143% | relative induction of RFP reporter [37]: -1.27% | relative induction of RFP reporter [29]: -0.535% | relative induction of RFP reporter [30]: 0.0892% | relative induction of RFP reporter [31]: -0.148% | relative induction of RFP reporter [32]: -0.547% | relative induction of RFP reporter [33]: 0.0186% | relative induction of RFP reporter [34]: -0.891% | relative induction of RFP reporter [35]: -0.667% | relative induction of RFP reporter [36]: 0.251%
